Experimental data as given in the supplement of paper PMC9334596.
Where “and” joins values, the source holds several entries; their conditions need not be identical. Equal entries are not always repeated. The full ranking holds about 5,300 compounds; the median of “PER2::LUC luminescence relative to vehicle control” is about 0.96, and the highest 2% start at about 1.3. The full list was thinned out, with the highest values kept by preference.

System: mPer2Luc MEF
Experiment: PER2::LUC luminescence relative to vehicle control (fold of vehicle); higher = higher PER2::LUC reporter signal
Details: 10 µM
Method in brief: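 The value is PER2::LUC luminescence expressed as fold of vehicle control. Mouse embryonic fibroblasts carrying the mPer2Luc reporter were seeded at ~3000 cells per well in 384-well plates and grown in DMEM with 10% FBS at 37 °C and 5% CO2. Compounds from commercial libraries were added at 10 μM 48 h after seeding, and luminescence was read with the ONE-Glo luciferase assay system 24 h and 30 h after treatment, followed by an alamarBlue viability assay.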

CO[C@H]1[C@H](OC(=O)c2ccc(C)[nH]2)[C@H](O)[C@@H](Oc2ccc3c(O)c(NC(=O)c4c[nH]c(C(=O)Nc5c(O)c6ccc(O[C@H]7OC(C)(C)[C@@H](OC)[C@H](OC(=O)c8ccc(C)[nH]8)[C@@H]7O)c(C)c6oc5=O)c4C)c(=O)oc3c2C)OC1(C)C
PER2::LUC luminescence (time after treatment 24 h): 1.1
PER2::LUC luminescence (time after treatment 30 h): 1.13

COc1ccc2c(=O)c(OC)c(-c3ccccc3)oc2c1
PER2::LUC luminescence (time after treatment 24 h): 0.767
PER2::LUC luminescence (time after treatment 30 h): 0.809

O=C(O)c1cc(=O)c2ccccc2o1
PER2::LUC luminescence (time after treatment 24 h): 0.998 and 1.05
PER2::LUC luminescence (time after treatment 30 h): 0.946 and 1.14

OC[C@H]1O[C@@H](Oc2ccc(O)cc2)[C@H](O)[C@@H](O)[C@@H]1O
PER2::LUC luminescence (time after treatment 24 h): 1.02
PER2::LUC luminescence (time after treatment 30 h): 0.876

CC(C)CCNC(=O)c1ccc2c(c1)nc(Nc1n[nH]c3ccc(-c4ccccc4OC(F)(F)F)cc13)n2C1CCC(O)CC1 (stereo not drawn)
PER2::LUC luminescence (time after treatment 24 h): 0.526
PER2::LUC luminescence (time after treatment 30 h): 0.553

C[C@H]1CCN(C(=O)CC#N)C[C@H]1N(C)c1ncnc2[nH]ccc12
PER2::LUC luminescence (time after treatment 24 h): 1
PER2::LUC luminescence (time after treatment 30 h): 1.02

CCOc1ccc(C(=O)c2ccc(O)c(O)c2O)cc1
PER2::LUC luminescence (time after treatment 24 h): 0.963
PER2::LUC luminescence (time after treatment 30 h): 1.08

O=c1c(O)c(-c2ccc(O)c(O)c2)oc2cc(O)cc(O)c12
PER2::LUC luminescence (time after treatment 24 h): 0.939 and 0.842
PER2::LUC luminescence (time after treatment 30 h): 0.934 and 1

CSC[C@H]1O[C@@H](n2cnc3c(N)ncnc32)[C@H](O)[C@@H]1O
PER2::LUC luminescence (time after treatment 24 h): 0.938
PER2::LUC luminescence (time after treatment 30 h): 0.773

CC(C)=CCc1c(O)ccc(C(=O)/C=C/c2ccc(O)cc2)c1O
PER2::LUC luminescence (time after treatment 24 h): 0.904
PER2::LUC luminescence (time after treatment 30 h): 0.903

CC(C)(C)OC(=O)N1CCC(OCc2nc(-c3ccncc3)no2)CC1
PER2::LUC luminescence (time after treatment 24 h): 0.986
PER2::LUC luminescence (time after treatment 30 h): 0.843

CO[C@H]1C[C@H](O[C@@H]2/C(C)=C/C[C@@H]3C[C@@H](C[C@]4(CC[C@H](C)[C@H](C5CCCCC5)O4)O3)OC(=O)[C@H]3C=C(C)/C(=N\O)[C@H]4OCC(=C/C=C/[C@@H]2C)[C@@]34O)O[C@@H](C)[C@@H]1O
PER2::LUC luminescence (time after treatment 24 h): 0.989
PER2::LUC luminescence (time after treatment 30 h): 0.929

Cn1nnc(-c2ccc(-c3ccc(N4C[C@H](CO)OC4=O)cc3F)cn2)n1
PER2::LUC luminescence (time after treatment 24 h): 1.39 and 1.4
PER2::LUC luminescence (time after treatment 30 h): 1.56 and 1.53

C[C@@H](O)CCCCn1c(=O)c2c(ncn2C)n(C)c1=O
PER2::LUC luminescence (time after treatment 24 h): 0.991
PER2::LUC luminescence (time after treatment 30 h): 0.943

N/C(=N\C(=O)c1nc(Cl)c(N)nc1N)NCc1ccccc1
PER2::LUC luminescence (time after treatment 24 h): 1.08
PER2::LUC luminescence (time after treatment 30 h): 0.986

CC(=O)OC1CCC2(C)C(=CCC3C2CCC2(C)C(C(C)CCCC(C)C)CCC32)C1 (stereo not drawn)
PER2::LUC luminescence (time after treatment 24 h): 1.04
PER2::LUC luminescence (time after treatment 30 h): 0.938

CCCCOc1ccc(C(=O)CCN2CCCCC2)cc1
PER2::LUC luminescence (time after treatment 24 h): 0.957
PER2::LUC luminescence (time after treatment 30 h): 1.41

O=C(c1ccc2c(c1)OCO2)N1CCCCC1
PER2::LUC luminescence (time after treatment 24 h): 1
PER2::LUC luminescence (time after treatment 30 h): 0.843

OC[C@H]1O[C@@H](n2cnc3c(Nc4ccccc4)ncnc32)[C@H](O)[C@@H]1O
PER2::LUC luminescence (time after treatment 24 h): 1.41
PER2::LUC luminescence (time after treatment 30 h): 1.13

CCOc1ccc(Oc2ccc(OCc3cc(F)ccc3F)cc2)c(N)c1
PER2::LUC luminescence (time after treatment 24 h): 1.03
PER2::LUC luminescence (time after treatment 30 h): 0.887

O=c1cc(-c2ccccc2)oc2cc(O)ccc12
PER2::LUC luminescence (time after treatment 24 h): 1.48
PER2::LUC luminescence (time after treatment 30 h): 1.84

O=C[C@H](O)[C@H](O)CO
PER2::LUC luminescence (time after treatment 24 h): 0.921
PER2::LUC luminescence (time after treatment 30 h): 0.987

C=CC(=O)c1ccc(CCCCCC)cc1
PER2::LUC luminescence (time after treatment 24 h): 1.02
PER2::LUC luminescence (time after treatment 30 h): 0.845

COc1cc(-c2coc3cc(OC)c(OC)c(OC)c3c2=O)cc(OC)c1OC
PER2::LUC luminescence (time after treatment 24 h): 0.972
PER2::LUC luminescence (time after treatment 30 h): 0.969

FC(F)(F)c1ccc(Nc2nc(-c3c(C(F)(F)F)nc4ccccn34)cs2)cc1
PER2::LUC luminescence (time after treatment 24 h): 0.269
PER2::LUC luminescence (time after treatment 30 h): 0.305

COc1ccc(C[C@H]2c3cc(OC)c(OC)cc3CC[N+]2(C)C)cc1OC
PER2::LUC luminescence (time after treatment 24 h): 0.944
PER2::LUC luminescence (time after treatment 30 h): 0.889

Cn1ccc2cc(NC(=O)Nc3cccnc3)ccc21
PER2::LUC luminescence (time after treatment 24 h): 1.15
PER2::LUC luminescence (time after treatment 30 h): 0.855

O=C(NCCN1CCOCC1)c1ccc(Cl)cc1
PER2::LUC luminescence (time after treatment 24 h): 1.09 and 1.08
PER2::LUC luminescence (time after treatment 30 h): 0.965 and 1.2

COc1ccc(/C=C/C(=O)Nc2ccccc2C(=O)O)cc1OC
PER2::LUC luminescence (time after treatment 24 h): 0.844 and 0.327

CN(c1nccc(=O)[nH]1)C1CCN(c2nc3ccccc3n2Cc2ccc(F)cc2)CC1
PER2::LUC luminescence (time after treatment 24 h): 1.07
PER2::LUC luminescence (time after treatment 30 h): 1.45

COc1ccc(C(=O)c2ccc(C)cc2)c(O)c1
PER2::LUC luminescence (time after treatment 24 h): 1.02 and 1.29
PER2::LUC luminescence (time after treatment 30 h): 1.55 and 1.57

O=C(Nc1ncc([N+](=O)[O-])s1)c1ccc([N+](=O)[O-])c(Cl)c1
PER2::LUC luminescence (time after treatment 24 h): 0.928
PER2::LUC luminescence (time after treatment 30 h): 1.22

CCOC(=O)[N-]c1c[n+](N2CCOCC2)no1
PER2::LUC luminescence (time after treatment 24 h): 1.09
PER2::LUC luminescence (time after treatment 30 h): 1.74

CCOc1ccc(C(=O)c2ccc(OC)c(O)c2O)cc1
PER2::LUC luminescence (time after treatment 24 h): 0.983
PER2::LUC luminescence (time after treatment 30 h): 0.916

CCCCN(CCCC)CCCOC(=O)c1ccc(N)cc1
PER2::LUC luminescence (time after treatment 24 h): 0.966
PER2::LUC luminescence (time after treatment 30 h): 0.832

C[n+]1cc(NC(=O)c2cccc(C(=O)Nc3cc4ccccc4[n+](C)c3)n2)cc2ccccc21
PER2::LUC luminescence (time after treatment 24 h): 0.697
PER2::LUC luminescence (time after treatment 30 h): 0.604

COc1ccnc(C[S+]([O-])c2nc3cc(-n4cccc4)ccc3[nH]2)c1C (stereo not drawn)
PER2::LUC luminescence (time after treatment 24 h): 1.07
PER2::LUC luminescence (time after treatment 30 h): 1.05

NS(=O)(=O)c1ccc(-c2c(-c3ccccc3)noc2C(F)F)cc1
PER2::LUC luminescence (time after treatment 24 h): 1.04
PER2::LUC luminescence (time after treatment 30 h): 1

CC(C)[C@H](NC(=O)CCCCCN1C(=O)C=CC1=O)C(=O)N[C@@H](CCCNC(N)=O)C(=O)Nc1ccc(COC(=O)Oc2ccc([N+](=O)[O-])cc2)cc1
PER2::LUC luminescence (time after treatment 24 h): 0.958
PER2::LUC luminescence (time after treatment 30 h): 1.07

Cc1cc2c(cc1Cl)N(C(=O)Nc1ccc(Oc3cccnc3C)nc1)CC2
PER2::LUC luminescence (time after treatment 24 h): 0.924
PER2::LUC luminescence (time after treatment 30 h): 1.03

COc1cc2ncnc(N(C)c3cccc(Br)c3)c2cc1OC
PER2::LUC luminescence (time after treatment 24 h): 0.83
PER2::LUC luminescence (time after treatment 30 h): 0.741

Cc1oncc1C(=O)Nc1ccc(C(F)(F)F)cc1
PER2::LUC luminescence (time after treatment 24 h): 1.35
PER2::LUC luminescence (time after treatment 30 h): 1.82

NC1CCN(O)C1=O (single isomer, unassigned; (+))
PER2::LUC luminescence (time after treatment 24 h): 0.99
PER2::LUC luminescence (time after treatment 30 h): 0.883

COc1cccc(OC)c1C(=O)N[C@@H]1C(=O)N2[C@@H]1SC(C)(C)[C@@H]2C(=O)O
PER2::LUC luminescence (time after treatment 24 h): 0.867
PER2::LUC luminescence (time after treatment 30 h): 0.823

COc1ccc2nc(/C=C/c3cccc([N+](=O)[O-])c3)n(-c3ccc(C(=O)O)cc3)c(=O)c2c1
PER2::LUC luminescence (time after treatment 24 h): 1.05
PER2::LUC luminescence (time after treatment 30 h): 1.01

COc1ccc(-c2coc3cc(O)ccc3c2=O)cc1
PER2::LUC luminescence (time after treatment 24 h): 1.77
PER2::LUC luminescence (time after treatment 30 h): 1.97

COc1ccc(C(=O)/C=C/c2ccccc2)cc1
PER2::LUC luminescence (time after treatment 24 h): 1.25
PER2::LUC luminescence (time after treatment 30 h): 1.28

CC[N+]1(C)C2CCC1CC(OC(=O)C1CCC(C(=O)OC3CC4CCC(C3)[N+]4(C)CC)(c3ccccc3)c3ccccc31)C2 (stereo not drawn)
PER2::LUC luminescence (time after treatment 24 h): 0.898
PER2::LUC luminescence (time after treatment 30 h): 0.961

CC(=O)NC[C@H]1CN(c2ccc(-c3ccc(CNCc4cnn[nH]4)cc3)c(F)c2)C(=O)O1
PER2::LUC luminescence (time after treatment 24 h): 1.03
PER2::LUC luminescence (time after treatment 30 h): 1.09

COc1cccc2oc(-c3ccccc3)cc(=O)c12
PER2::LUC luminescence (time after treatment 24 h): 1.41
PER2::LUC luminescence (time after treatment 30 h): 1.43

COc1ccc(-c2cc(=O)c3c(OC)c(OC)c(OC)c(OC)c3o2)cc1
PER2::LUC luminescence (time after treatment 24 h): 0.944
PER2::LUC luminescence (time after treatment 30 h): 1.03

C=CCCCCCCCCCCCC(O)CC(O)COC(C)=O (stereo not drawn)
PER2::LUC luminescence (time after treatment 24 h): 0.894
PER2::LUC luminescence (time after treatment 30 h): 0.95
